# The source made the active and inactive calls. The calls were made as follows: active = hit-call score of the fitted dose curve at least 0.9, where 1 is the maximum; inactive = score below 0.9.
# Assay: Tanguay_ZF_120hpf_MORT: Oregon State University Tanguay Lab 120 Hour Post-fertilization zebrafish Assay for Mortality (AID 2284399)
# Experimental: Tanguay_ZF_120hpf is a whole embryo, multiplexed endpoint assay using zebrafish larvae exposed for 120 hours post fertilization on a 96-well plate.Tanguay_ZF_120hpf_MORT is one of one assay component(s) measured or calculated from the Tanguay_ZF_120hpf assay. It is designed to make measurements of zebrafish development as detected with brightfield microscopy of developing zebrafish embryos.Data from the assay component Tanguay_ZF_120hpf_MORT was analyzed into 1 assay endpoints. This assay endpoint, Tanguay_ZF_120hpf_MORT, was analyzed in the positive analysis fitting direction relative to DMSO as the negative control and baseline of activity. Using a type of viability reporter, gain-of-signal activity can be used to understand changes in developmentals as they relate to the whole embryo. To generalize the intended target to other relatable targets, this assay endpoint is annotated to the zebrafish development intended target family, where the subfamily is embryonic mortality.
# Zebrafish husbandry: Tropical 5D wild-type adult zebrafish were housed in at an approximate density of 1000 per 100 gallon tank at the Sinnhuber Aquatic Research Laboratory, Oregon State University, Corvallis, OR. Each tank was kept at standard laboratory conditions of 28C on a 14-h light/10-h dark photoperiod in fish water consisting of reverse osmosis water supplemented with a commercially available salt (Instant Ocean). Spawning funnels were placed into the tanks the night prior, and embryos were collected and staged. To increase bioavailability, the chorion was enzymatically removed using pronase (63.6mg/ml, >/= 3.5U/mg, Sigma-Aldrich: P5147) at 4 hours post fertilization (hpf) using a custom automated dechorionator.Chemical exposures: Six hpf dechorionated embryos were placed 1 embryo per well in a 96-well plate prefilled with 90 ul of EM using automated embryo placement systems (AEPS). Ten microliters of each row of dilution plate 2 was added to 2 exposure plates. The final DMSO concentration used was 0.64% (vol/vol). Thirty-two embryos were also exposed to 5uM trimethyltin chloride (positive control). Plates were sealed to prevent evaporation and foil covered to reduce light exposure and kept in a 28C incubator. Embryos were statically exposed until 120 hpf. At 24 hpf, embryos were assessed for photomotor response using a custom photomotor response analysis tool (PRAT) and for developmental toxicity endpoints (MO24: mortality at 24 hpf, DP: developmental progression, SM: spontaneous movement, and NC: notochord distortion). At 120 hpf, locomotor activity was measured using Viewpoint Zebralab and assessed for 13 endpoints. Zebrafish acquisition and analysis program (ZAAP), a custom program designed to inventory, acquire, and manage zebrafish data, was used to collect developmental endpoints as either present or absent (i.e., binary responses were recorded). If mortality occurred for an embryo (at either 24 or 120 hpf), the non-mortality endpoints were not measured.
SMILES,outcome,AC50
CCCCCCCCC(F)(F)C(F)(F)C(F)(F)C(F)(F)C(F)(F)C(F)(F)F,inactive,–
OCC(F)(F)C(F)(F)C(F)(F)C(F)(F)C(F)(F)C(F)(F)F,inactive,–
O=C(O)C(F)(F)C(F)(F)OC(F)(F)F,inactive,–
CC(C)(C)C(=O)CC(=O)C(F)(F)C(F)(F)C(F)(F)F,inactive,–
O=C(O)C(F)(OC(F)(F)C(F)(OC(F)(F)C(F)(F)C(F)(F)F)C(F)(F)F)C(F)(F)F (stereo not given),inactive,–
C=C(C)C(=O)OCC(F)(F)C(F)(F)C(F)(F)F,inactive,–
FC(F)(F)C(F)(F)C(F)(F)C(F)(F)C(F)(F)C(F)(F)C(F)(F)Br,inactive,–
O=C(O)C(F)(F)C(F)(F)C(F)F,inactive,–
O=S(=O)(O)C(F)(F)C(F)(F)C(F)(F)C(F)(F)C(F)(F)C(F)(F)C(F)(F)F,inactive,–
NC(=O)C(F)(F)C(F)(F)C(F)(F)C(F)(F)F,inactive,–
FC(F)(F)C(F)(F)C(F)(F)C(F)(F)C(F)(F)CCI,inactive,–
C=C(C)C(=O)OCC(F)(F)C(F)(F)C(F)(F)C(F)(F)C(F)(F)C(F)(F)C(F)(F)F,inactive,–
CCO[Si](CCC(F)(F)C(F)(F)C(F)(F)C(F)(F)C(F)(F)C(F)(F)F)(OCC)OCC,inactive,–
C=CC(F)(F)C(F)(F)C(F)(F)C(F)(F)C(F)(F)C(F)(F)C(F)(F)C(F)(F)C=C,inactive,–
O=C(O)C(F)(F)C(F)(F)C(F)(F)C(F)(F)C(F)(F)C(F)(F)C(F)(F)C(F)(F)C(F)(F)C(F)(F)C(F)(F)C(F)(F)F,–,7.47 µM (active)
OCC(F)(F)C(F)(F)C(F)(F)C(F)F,inactive,–
O=P(O)(O)OCCC(F)(F)C(F)(F)C(F)(F)C(F)(F)C(F)(F)C(F)(F)F,–,18.7 µM (active)
FC(F)(F)C(F)(F)C(F)(F)N(C(F)(F)C(F)(F)C(F)(F)F)C(F)(F)C(F)(F)C(F)(F)F,inactive,–
C=C(C)C(=O)OCCC(F)(F)C(F)(F)C(F)(F)C(F)(F)C(F)(C(F)(F)F)C(F)(F)F,inactive,–
FC(F)(F)C(F)(F)C(F)(F)C(F)(F)C(F)(F)C(F)(F)C(F)(F)I,inactive,–

SMILES,outcome,AC50
COC(=O)CCC(F)(F)C(F)(F)C(F)(F)C(F)(F)F,inactive,–
O=C(O)C(F)(OC(F)(F)C(F)(OC(F)(F)C(F)(OC(F)(F)C(F)(F)C(F)(F)F)C(F)(F)F)C(F)(F)F)C(F)(F)F (stereo not given),inactive,–
O=C(O)C=C(C(F)(F)F)C(F)(F)F,inactive,–
C=CC(F)(F)C(F)(F)C(F)(F)C(F)(F)C(F)(F)C(F)(F)C(F)(F)C(F)(F)F,inactive,–
O=C(O)C(F)(F)C(F)(F)C(F)(F)F,inactive,–
C=CC(=O)OCC(F)(F)C(F)(F)C(F)(F)C(F)(F)COC(=O)C=C,–,17.5 µM (active)
O=S(=O)(OCCOC(F)(F)F)C(F)(F)F,inactive,–
FC1CC(F)(F)C(F)(F)C1(F)F (stereo not given),inactive,–
OCC(F)(F)C(F)(F)C(F)(F)F,inactive,–
OCC(F)(F)C(F)(F)C(F)(F)C(F)(F)C(F)(F)C(F)F,inactive,–
C=CC(=O)OCC(F)(F)C(F)(F)C(F)(F)C(F)(F)C(F)(F)C(F)(F)C(F)(F)F,inactive,–
OCCCC(F)(F)C(F)(F)C(F)(F)F,inactive,–
O=C(O)C(F)(F)C(F)(F)C(F)(F)C(F)(F)F,inactive,–
FC(F)(F)C(F)(F)C(F)(F)C(F)(F)CCI,inactive,–
FC(F)(F)C(F)(F)C(F)(F)C(F)(F)C(F)(F)C(F)(F)C(F)(F)C(F)(F)F,inactive,–
O=C(O)C(F)(F)C(F)(F)C(F)(F)C(F)(F)C(F)(F)C(F)(F)C(F)(F)C(F)(F)Cl,inactive,–
O=S(=O)(OCC(F)F)C(F)(F)F,inactive,–
FC(F)(F)C(F)(F)C(F)(F)C(F)(F)C(F)(F)C(F)(F)CC1CO1 (stereo not given),inactive,–
OCCCC(F)(F)C(F)(F)C(F)(F)C(F)(F)C(F)(F)C(F)(F)C(F)(F)F,inactive,–
FC(F)(F)C(F)(F)C(F)(F)C(F)(F)C(F)(F)C(F)(F)C(F)(F)C(F)(F)CCS,inactive,–
